{"source": "PubChem BioAssay", "note": "The source made the active and inactive calls. Note: test concentration not given here."}
{"assay": "fission yeast growth modulation, primary screen, strain 972, OD600, 24 h, no modulator (AID 1090);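 note: basal condition with compound alone and no growth modifier present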", "conditions": "S. pombe 972 growth, higher = more signal, called active from +8 up or from −8 down"}
{"smiles": "COCCOC(=O)N1C(=O)[C@@]2(c3cc(C#CCCO)ccc31)[C@H](c1ccc(O)cc1)N1[C@H](c3ccccc3)[C@H](c3ccccc3)OC(=O)[C@H]1[C@@H]2C(=O)N1CCc2cc(OC)c(OC)cc2C1", "z-score": "0.511 (inactive)"}
{"smiles": "Cc1ccc(S[C@]2(C(=O)NC3CC3)CC(=O)N(Cc3cc(C(F)(F)F)cc(C(F)(F)F)c3)[C@@H]2c2ccc(CO)cc2I)cc1", "z-score": "-3.38 (inactive)"}
{"smiles": "C[N+](C)(C)CCCC[C@@H]1NC(=O)[C@H]2C[C@@H](C(=O)NCCCCCNC(=O)CS)[C@@H](c3ccc(O)cc3)N2C1=O", "z-score": "-0.839 (inactive)"}
{"smiles": "CC[C@H](C)C(=O)O[C@H]1CC[C@]2(C)C3=C(CCC2C1(C)C)[C@]1(C)CC[C@H]([C@H](C)CCCC(C)C)[C@@]1(C)CC3", "note": "(stereo not given in full)", "z-score": "0.14 (inactive)"}
{"smiles": "COCCOC(=O)N1C(=O)[C@@]2(c3cc(C#CCC(C(=O)OC)C(=O)OC)ccc31)[C@H](C(=O)N1CCCCCCC1)[C@H]1C(=O)O[C@H](c3ccccc3)[C@H](c3ccccc3)N1[C@@H]2c1ccccc1OCCO", "z-score": "-1.08 (inactive)"}
{"smiles": "C=CCOC(=O)[C@H]1[C@@H]2C(=O)O[C@@H](c3ccccc3)[C@@H](c3ccccc3)N2[C@@H](c2ccc(OCCOC(=O)[C@H]3C[C@H]4C(=O)NCC(=O)N4[C@H]3c3ccc(O)cc3)cc2)[C@]12C(=O)Nc1ccc(I)cc12", "z-score": "0.629 (inactive)"}
{"smiles": "CC#CCO[Si](C#CCCCCCC)(C(C)C)C(C)C", "z-score": "-19.1 (active)"}
{"smiles": "CC(c1ccccc1)C(O)C1C=CC2C(=O)N(c3ccccc3)C(=O)C2N1Nc1ccc(C#N)cc1", "note": "(stereo not given)", "z-score": "1.16 (inactive)"}
{"smiles": "O=C1c2ccccc2[C@@]2(Cc3ccccc3N(Cc3ccccc3)C2=O)[C@H](c2ccc(CO)cc2)N1Cc1ccccc1", "z-score": "-0.678 (inactive)"}
{"smiles": "CC(C)CNC(=O)[C@@H]1c2ccccc2C(=O)N(CC23CC4CC(CC(C4)C2)C3)[C@H]1c1ccc(CO)cc1", "z-score": "-1.88 (inactive)"}
{"assay": "S. cerevisiae growth modulation with rapamycin, primary screen, strain BY4716, OD600, 96 h (AID 1091)", "conditions": "higher = more signal, called active from +8 up or from −8 down"}
{"smiles": "COCCOC(=O)N1C(=O)[C@@]2(c3cc(C#CCNC(N)=O)ccc31)[C@H](C(=O)NC[C@H](O)c1ccccc1)[C@H]1C(=O)O[C@H](c3ccccc3)[C@H](c3ccccc3)N1[C@@H]2c1ccc(OCCO)cc1", "z-score": "4.57 (inactive)"}
{"smiles": "COC(=O)[C@@]1(Cc2ccc(F)cc2)[C@H]2c3cc(C(=O)N(C)C)n(CCn4cc([N+](=O)[O-])nc4C)c3C[C@H]2CN1C(=O)c1ccccc1", "z-score": "0.942 (inactive)"}
{"smiles": "CN(C)CCCCNC(=O)[C@H]1C[C@H]2C(=O)N[C@@H](Cc3ccccc3)C(=O)N2[C@H]1c1cccc(OCCO)c1", "z-score": "-0.247 (inactive)"}
{"smiles": "CCCCN1CC=CC23O[C@@H]4/C=C\\CCC(C)OC(=O)C4[C@H]2C(=O)N(C(C)CO)[C@@H]3C1=O", "note": "(stereo not given in full)", "z-score": "0.316 (inactive)"}
{"smiles": "CCCCC(=C=CC[C@@H](O)c1cccc(OCCO)c1)CCO", "z-score": "-0.238 (inactive)"}
{"smiles": "CN1C=C(C(=O)OCCS(C)(=O)=O)C(C(=O)OCCS(C)(=O)=O)=CC(CCCO)=CC1c1ccc(CN2CCCC2)cc1", "note": "(stereo not given)", "z-score": "-0.781 (inactive)"}
{"smiles": "C#CCN(C/C=C/c1ccccc1)[C@H](CO[Si](C)(C)C(C)(C)C)c1ccccc1", "z-score": "0.0066 (inactive)"}
{"smiles": "O=C1O[C@H](c2ccccc2)[C@H](c2ccccc2)N2[C@H]1[C@@H](C(=O)N1CCN(c3ncccn3)CC1)[C@]1(C(=O)Nc3ccccc31)[C@H]2c1ccc(O)cc1", "z-score": "3.6 (inactive)"}
{"smiles": "[N-]=[N+]=NCc1ccccc1[C@@H]1OC(c2ccc(OCCCO)cc2)=N[C@]1(Cc1ccccc1)C(=O)NCc1ccccc1", "z-score": "8.96 (active)"}
{"smiles": "C=CCOC(=O)[C@H]1[C@@H]2C(=O)O[C@@H](c3ccccc3)[C@@H](c3ccccc3)N2[C@@H](c2ccc(OCCOC(=O)[C@@H]3C[C@@H]4C(=O)N[C@@H](CC(C)C)C(=O)N4[C@@H]3c3ccc(O)cc3)cc2)[C@]12C(=O)Nc1ccc(I)cc12", "z-score": "3.36 (inactive)"}
{"smiles": "CC(C)CNC(=O)[C@@]1(C)c2ccccc2C(=O)N(Cc2cc(F)cc(C(F)(F)F)c2)[C@H]1c1ccc(CO)cc1", "z-score": "-0.629 (inactive)"}
{"smiles": "NCCCC[C@@H]1NC(=O)[C@H]2C[C@@H](C(=O)O)[C@@H](c3cccc(OCCO)c3)N2C1=O", "z-score": "-0.503 (inactive)"}
{"smiles": "CC(C)C[C@@H]1NC(=O)[C@H]2C[C@@H](C(=O)NCCCCCNC(=O)CS)[C@@H](c3ccc(O)cc3)N2C1=O", "z-score": "0.871 (inactive)"}
{"smiles": "CO[C@H]1O[C@H](CO)[C@@H](OC(=O)Nc2ccccc2)[C@@H]2OC(=O)[C@H](Cc3ccccc3)C/C=C/C[C@@H](Cc3ccccc3)C(=O)O[C@@H]12", "z-score": "1.9 (inactive)"}
{"smiles": "CC(C)CNC(=O)[C@@H]1c2ccccc2C(=O)N(Cc2ccccc2Cl)[C@H]1c1ccc(CO)cc1", "z-score": "-0.332 (inactive)"}
{"smiles": "CCc1cccc(NC(=O)O[C@H]2[C@H](OC(=O)Nc3ccc4c(c3)OCO4)[C@H](OC(=O)Nc3ccc4c(c3)OCO4)[C@@H](OC)O[C@@H]2CO)c1", "z-score": "7.36 (inactive)"}
{"smiles": "CCN(CC)c1ccc(N2CC=CC34O[C@@H]5C=CCOC(=O)[C@@H]5[C@H]3C(=O)N(CCCO)[C@@H]4C2=O)cc1", "note": "(stereo not given in full)", "z-score": "-0.298 (inactive)"}
{"smiles": "C=C(CCCC)/C(=C/C[C@H](OC(C)=O)c1cccc(OCCO)c1)c1cc(C(=O)OC)ccc1OC", "z-score": "-0.894 (inactive)"}
{"smiles": "C=C(COC)/C(=C/C[C@H](OC(=O)c1ccncc1)c1ccc(OCCO)cc1)c1cc(C(=O)OC)ccc1OC", "z-score": "-0.649 (inactive)"}
{"smiles": "NC(=O)NCC#Cc1ccc2c(c1)[C@]1(C(=O)N2)[C@H](C(=O)Nc2nc3ccccc3s2)[C@H]2C(=O)O[C@H](c3ccccc3)[C@H](c3ccccc3)N2[C@@H]1c1ccc(OCCO)cc1", "z-score": "2.18 (inactive)"}
{"smiles": "C=CCNC(=O)[C@H]1[C@@H]2C(=O)O[C@@H](c3ccccc3)[C@@H](c3ccccc3)N2[C@@H](c2ccc(O)cc2)[C@]12C(=O)Nc1ccc(C#CC3=CCCCC3)cc12", "z-score": "1.98 (inactive)"}
{"smiles": "C=CCC(OC(C)=O)[C@@H]1[C@@H](N(Cc2cccc3ccccc23)C(=O)c2ccc(-c3ccccc3)cc2)c2cc(OCCCO)ccc2N1C(=O)c1ccc2ccccc2n1", "note": "(stereo not given in full)", "z-score": "-0.0728 (inactive)"}
{"smiles": "O=C1c2ccccc2[C@](Cc2ccccc2I)(C(=O)O)[C@H](c2ccc(CO)cc2)N1Cc1ccccc1", "z-score": "-1.22 (inactive)"}
{"smiles": "CC(C)[C@@H](C(=O)O)n1cc(-c2ccccc2)nn1", "z-score": "-0.244 (inactive)"}
{"smiles": "C/C=C/CN(C(=O)C#Cc1ccccc1)[C@H](CO[Si](C)(C)C(C)(C)C)c1ccccc1", "z-score": "-0.177 (inactive)"}
{"smiles": "COCCOC(=O)N1C(=O)[C@@]2(c3cc(C#CCCO)ccc31)[C@H](c1ccc(O)cc1)N1[C@H](c3ccccc3)[C@H](c3ccccc3)OC(=O)[C@H]1[C@@H]2C(=O)N1CCc2cc(OC)c(OC)cc2C1", "z-score": "1.23 (inactive)"}
{"smiles": "Cc1ccc(S[C@]2(C(=O)NC3CC3)CC(=O)N(Cc3cc(C(F)(F)F)cc(C(F)(F)F)c3)[C@@H]2c2ccc(CO)cc2I)cc1", "z-score": "-0.429 (inactive)"}
{"smiles": "C[N+](C)(C)CCCC[C@@H]1NC(=O)[C@H]2C[C@@H](C(=O)NCCCCCNC(=O)CS)[C@@H](c3ccc(O)cc3)N2C1=O", "z-score": "-0.554 (inactive)"}
{"smiles": "CC[C@H](C)C(=O)O[C@H]1CC[C@]2(C)C3=C(CCC2C1(C)C)[C@]1(C)CC[C@H]([C@H](C)CCCC(C)C)[C@@]1(C)CC3", "note": "(stereo not given in full)", "z-score": "0.17 (inactive)"}
{"smiles": "COCCOC(=O)N1C(=O)[C@@]2(c3cc(C#CCC(C(=O)OC)C(=O)OC)ccc31)[C@H](C(=O)N1CCCCCCC1)[C@H]1C(=O)O[C@H](c3ccccc3)[C@H](c3ccccc3)N1[C@@H]2c1ccccc1OCCO", "z-score": "3.51 (inactive)"}
{"smiles": "C=CCOC(=O)[C@H]1[C@@H]2C(=O)O[C@@H](c3ccccc3)[C@@H](c3ccccc3)N2[C@@H](c2ccc(OCCOC(=O)[C@H]3C[C@H]4C(=O)NCC(=O)N4[C@H]3c3ccc(O)cc3)cc2)[C@]12C(=O)Nc1ccc(I)cc12", "z-score": "4.17 (inactive)"}
{"smiles": "CC#CCO[Si](C#CCCCCCC)(C(C)C)C(C)C", "z-score": "-1.61 (inactive)"}
{"smiles": "CC(c1ccccc1)C(O)C1C=CC2C(=O)N(c3ccccc3)C(=O)C2N1Nc1ccc(C#N)cc1", "note": "(stereo not given)", "z-score": "37.9 (active)"}
{"smiles": "O=C1c2ccccc2[C@@]2(Cc3ccccc3N(Cc3ccccc3)C2=O)[C@H](c2ccc(CO)cc2)N1Cc1ccccc1", "z-score": "15.9 (active)"}
{"smiles": "CC(C)CNC(=O)[C@@H]1c2ccccc2C(=O)N(CC23CC4CC(CC(C4)C2)C3)[C@H]1c1ccc(CO)cc1", "z-score": "-0.243 (inactive)"}
